Experimental data taken from the supplement of paper PMC12282887.
± gives the standard deviation of the averaged measurements.

Columns and labels:
Experiment in all cases: promoter activity interaction Z-score (Lux/OD deviation from empty-vector control); higher = stronger promoter induction by the compound
[1] = test system: E. coli BW25113 acrABp lux reporter
In short: (§1)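 E. coli BW25113 luxCDABE reporter strains grew at 37°C in 40 µl LB Lennox in 384-well plates, with OD600 and luminescence read every 30 min for 12 h. After integration over 0–8 h for wild type or 1–9 h for deletion strains, wells under 10% of the median growth value were removed. Each score is the Z-transformed residual of growth-normalised luminescence fitted against a control.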

[2] = test system: E. coli BW25113 micFp lux reporter
In short: as §1

[3] = test system: E. coli BW25113 ompFp lux reporter
In short: as §1

[4] = test system: E. coli BW25113 robp lux reporter
In short: as §1

[5] = test system: E. coli BW25113 soxSp lux reporter
In short: as §1

[6] = test system: E. coli BW25113 tolCp lux reporter
In short: as §1

[7] = 0.25 µg/ml, genetic background: wild type
[8] = 0.25 µg/ml, genetic background: ΔmarA
[9] = 0.25 µg/ml, genetic background: Δrob
[10] = 0.25 µg/ml, genetic background: ΔsoxS
[11] = 0.5 µg/ml, genetic background: wild type
[12] = 0.5 µg/ml, genetic background: ΔmarA
[13] = 0.5 µg/ml, genetic background: Δrob
[14] = 0.5 µg/ml, genetic background: ΔsoxS
[15] = 1 µg/ml, genetic background: wild type
[16] = 1 µg/ml, genetic background: ΔmarA
[17] = 1 µg/ml, genetic background: Δrob
[18] = 1 µg/ml, genetic background: ΔsoxS
[19] = 2 µg/ml, genetic background: wild type
[20] = 2 µg/ml, genetic background: ΔmarA
[21] = 2 µg/ml, genetic background: Δrob
[22] = 2 µg/ml, genetic background: ΔsoxS

SMILES: C/C(=C\C(=O)OCCCCCCCCC(=O)O)C[C@@H]1OC[C@H](C[C@@H]2O[C@H]2[C@@H](C)[C@H](C)O)[C@@H](O)[C@H]1O [Pseudomonic acid]
- promoter activity interaction Z-score [1, 7]: -0.112 ± 0.0017
- promoter activity interaction Z-score [1, 8]: 0.206 ± 0.33
- promoter activity interaction Z-score [1, 9]: 0.0305 ± 0.27
- promoter activity interaction Z-score [1, 10]: -0.332 ± 0.5
- promoter activity interaction Z-score [1, 11]: -0.272 ± 0.0069
- promoter activity interaction Z-score [1, 12]: 0.456 ± 0.14
- promoter activity interaction Z-score [1, 13]: -0.0699 ± 0.0047
- promoter activity interaction Z-score [1, 14]: -0.0985 ± 0.042
- promoter activity interaction Z-score [1, 15]: -0.204 ± 0.26
- promoter activity interaction Z-score [1, 16]: 0.378 ± 0.38
- promoter activity interaction Z-score [1, 17]: -0.109 ± 0.35
- promoter activity interaction Z-score [1, 18]: 0.483 ± 0.38
- promoter activity interaction Z-score [1, 19]: -0.0697 ± 0.066
- promoter activity interaction Z-score [1, 20]: -0.0876 ± 0.43
- promoter activity interaction Z-score [1, 21]: 0.431 ± 0.61
- promoter activity interaction Z-score [1, 22]: -0.262 ± 0.13
- promoter activity interaction Z-score [2, 7]: -0.00251 ± 0.014
- promoter activity interaction Z-score [2, 8]: -0.0765 ± 0.049
- promoter activity interaction Z-score [2, 9]: 0.0594 ± 0.055
- promoter activity interaction Z-score [2, 10]: -0.253 ± 0.16
- promoter activity interaction Z-score [2, 11]: -0.108 ± 0.12
- promoter activity interaction Z-score [2, 12]: 0.0535 ± 0.005
- promoter activity interaction Z-score [2, 13]: -0.0538 ± 0.014
- promoter activity interaction Z-score [2, 14]: 0.11 ± 0.00091
- promoter activity interaction Z-score [2, 15]: -0.064 ± 0.06
- promoter activity interaction Z-score [2, 16]: -0.0233 ± 0.076
- promoter activity interaction Z-score [2, 17]: -0.144 ± 0.018
- promoter activity interaction Z-score [2, 18]: 0.271 ± 0.095
- promoter activity interaction Z-score [2, 19]: -0.0515 ± 0.13
- promoter activity interaction Z-score [2, 20]: -0.351 ± 0.054
- promoter activity interaction Z-score [2, 21]: -0.275 ± 0.0059
- promoter activity interaction Z-score [2, 22]: -0.431 ± 0.085
- promoter activity interaction Z-score [3, 7]: 0.431 ± 0.041
- promoter activity interaction Z-score [3, 8]: 0.122 ± 0.59
- promoter activity interaction Z-score [3, 9]: 0.647 ± 0.08
- promoter activity interaction Z-score [3, 10]: 0.0332 ± 0.47
- promoter activity interaction Z-score [3, 11]: 0.435 ± 0.061
- promoter activity interaction Z-score [3, 12]: 0.376 ± 0.74
- promoter activity interaction Z-score [3, 13]: 0.561 ± 0.78
- promoter activity interaction Z-score [3, 14]: 0.388 ± 0.58
- promoter activity interaction Z-score [3, 15]: 0.248 ± 0.034
- promoter activity interaction Z-score [3, 16]: 0.569 ± 0.62
- promoter activity interaction Z-score [3, 17]: -0.0747 ± 0.3
- promoter activity interaction Z-score [3, 18]: 0.938 ± 0.33
- promoter activity interaction Z-score [3, 19]: 1.46 ± 0.058
- promoter activity interaction Z-score [3, 20]: 1.34 ± 1.3
- promoter activity interaction Z-score [3, 21]: 1.51 ± 0.36
- promoter activity interaction Z-score [3, 22]: 1.34 ± 0.34
- promoter activity interaction Z-score [4, 7]: 0.653 ± 0.041
- promoter activity interaction Z-score [4, 8]: 0.421 ± 0.4
- promoter activity interaction Z-score [4, 9]: 0.357 ± 0.37
- promoter activity interaction Z-score [4, 10]: 0.316 ± 0.48
- promoter activity interaction Z-score [4, 11]: 0.392 ± 0.59
- promoter activity interaction Z-score [4, 12]: 0.85 ± 0.05
- promoter activity interaction Z-score [4, 13]: 0.39 ± 0.34
- promoter activity interaction Z-score [4, 14]: 0.257 ± 0.2
- promoter activity interaction Z-score [4, 15]: 0.263 ± 0.2
- promoter activity interaction Z-score [4, 16]: 0.154 ± 0.026
- promoter activity interaction Z-score [4, 17]: 0.375 ± 0.08
- promoter activity interaction Z-score [4, 18]: 0.843 ± 0.45
- promoter activity interaction Z-score [4, 19]: -0.842 ± 0.42
- promoter activity interaction Z-score [4, 20]: -1.15 ± 0.4
- promoter activity interaction Z-score [4, 21]: -1.28 ± 0.23
- promoter activity interaction Z-score [4, 22]: -1.41 ± 0.72
- promoter activity interaction Z-score [5, 7]: -0.0625 ± 0.032
- promoter activity interaction Z-score [5, 8]: -0.0981 ± 0.09
- promoter activity interaction Z-score [5, 9]: 0.0456 ± 0.03
- promoter activity interaction Z-score [5, 10]: -0.226 ± 0.46
- promoter activity interaction Z-score [5, 11]: -0.257 ± 0.034
- promoter activity interaction Z-score [5, 12]: -0.0627 ± 0.0052
- promoter activity interaction Z-score [5, 13]: -0.182 ± 0.0097
- promoter activity interaction Z-score [5, 14]: -0.102 ± 0.24
- promoter activity interaction Z-score [5, 15]: -0.14 ± 0.14
- promoter activity interaction Z-score [5, 16]: -0.143 ± 0.15
- promoter activity interaction Z-score [5, 17]: -0.259 ± 0.033
- promoter activity interaction Z-score [5, 18]: 0.137 ± 0.11
- promoter activity interaction Z-score [5, 19]: 0.249 ± 0.064
- promoter activity interaction Z-score [5, 20]: 0.277 ± 0.25
- promoter activity interaction Z-score [5, 21]: 0.0902 ± 0.012
- promoter activity interaction Z-score [5, 22]: 0.748 ± 0.0089
- promoter activity interaction Z-score [6, 7]: -0.891 ± 0.62
- promoter activity interaction Z-score [6, 8]: -0.0344 ± 0.2
- promoter activity interaction Z-score [6, 9]: -0.281 ± 0.4
- promoter activity interaction Z-score [6, 10]: -1.37 ± 0.18
- promoter activity interaction Z-score [6, 11]: -0.126 ± 0.82
- promoter activity interaction Z-score [6, 12]: 0.395 ± 0.35
- promoter activity interaction Z-score [6, 13]: -0.919 ± 0.45
- promoter activity interaction Z-score [6, 14]: -0.306 ± 0.13
- promoter activity interaction Z-score [6, 15]: -0.0576 ± 0.9
- promoter activity interaction Z-score [6, 16]: 0.349 ± 1.1
- promoter activity interaction Z-score [6, 17]: -0.441 ± 0.81
- promoter activity interaction Z-score [6, 18]: 0.0561 ± 0.82
- promoter activity interaction Z-score [6, 19]: 0.277 ± 0.14
- promoter activity interaction Z-score [6, 20]: -0.606 ± 0.55
- promoter activity interaction Z-score [6, 21]: 0.432 ± 0.075
- promoter activity interaction Z-score [6, 22]: -1.08 ± 0.07
